# Assay outcomes as filed in PubChem BioAssay.
# ELG1 genotoxic = qHTS screen for small molecules that induce genotoxicity in human embryonic kidney (HEK293T) cells expressing luciferase-tagged ELG1; HEK293T ELG1-luciferase reporter, luminescence, 16 h; Potency, µM (highest dose often 46 µM), for the others: at the highest dose activity change, positive = activation, usual class: activators; actives 1.3% (n = 330,000); AID 504466, 2011; further: % of control where 0% means no effect; nearly all actives have a fitted effect of over 60% in size
#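 Step 1: seed 2,000 HEK293T ELG1-luciferase cells per well. Step 2: add compound or DMSO, incubate 16 hr at 37 °C. Step 3: ONE-Glo, 30 min at room temperature, read luminescence.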
# p53 reactivation = qHTS assay for re-activators of p53 using a Luc reporter | H1299 p53-A138V BP100-luciferase reporter, luminescence, 24 h | Potency, µM (highest dose often 92.2 µM), without a hit: at the top dose activity change, positive = activation, usual class: activators | actives 0.063% (n = 320,000) | AID 504706, 2011; further: % of control where 0% means no effect; nearly all actives have a fitted effect of over 45% in size
#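 p53-null H1299 cells stably carrying temperature-sensitive p53-A138V and a BP100-luciferase reporter were pinned with compounds (4-point, 1:5 series) and held 24 hrs at 37 deg C. Luminescence was read 10 min after detection reagent.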
# Rab9 promoter act = qHTS Assay for Rab9 Promoter Activators. Huh7 Rab9 promoter-luciferase reporter, luminescence, 24 h. actives 2.8% (n = 320,000). Potency, µM (titrated, usually from 9.22 µM), without a hit: at the highest dose activation, negative = inhibition, usual class: activators; further: % of control where 0% means no effect; nearly all actives have a fitted effect of over 60% in size
#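 Huh7 reporter line, Rab9 promoter upstream of luciferase. Compound exposure 24 h at 37 °C in reduced-serum medium with 10% FBS. Read-out: luminescence.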
# NPC1 promoter act = qHTS Assay for NPC1 Promoter Activators; Huh7 NPC1 promoter luciferase reporter, 24 h; Potency, µM (top dose mostly 9.22 µM), for the others: at the top dose activation, usual class: activators; actives 2.4% (n = 320,000); further: % of control where 0% means no effect; nearly all actives have a fitted effect of over 60% in size
#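 Readout is luciferase luminescence, reflecting NPC1 promoter activation in stably transfected Huh7 cells after 24 h compound exposure at 37 °C in reduced-serum medium with 10% FBS.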
# SMN2 splice enh = qHTS Assay for Enhancers of SMN2 Splice Variant Expression; HEK293 SMN2-luciferase splicing reporter, luminescence, 30-36 h; Potency, µM (doses to about 46.1 µM), for inactives: at the top dose activity change, positive = activation, actives largely listed as activators; actives 2.8% (n = 210,000); AID 1458, 2008; further: % of control where 0% means no effect; nearly all actives have a fitted effect of over 55% in size
#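 qHTS luciferase splicing reporter: luminescence rises when SMN2 exon 7 is included in transfected HEK293 cells. Compound exposure lasted 30-36 h at 37C, with 4.5 mM final sodium butyrate as control, followed by a ONE-Glo read.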
# FLuc modulator = qHTS profiling assay for firefly luciferase inhibitor/activator using purifed enzyme and Km concentrations of substrates (counterscreen for miR-21 project); Luciferin 4-monooxygenase (Photinus pyralis), P08659; purified FLuc, Km substrates, luminescence inhibition; Potency, µM (series often up to 57.5 µM), without a hit: at the highest dose activity change, negative = inhibition, hits mostly inhibitors; actives 6.9% (n = 360,000); AID 588342, 2011;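 further: plate controls were vehicle for no effect and reference inhibitor for full effect; nearly all actives have a fitted effect of over 55% in size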
# Target sequence (P08659 whole entry, looked up): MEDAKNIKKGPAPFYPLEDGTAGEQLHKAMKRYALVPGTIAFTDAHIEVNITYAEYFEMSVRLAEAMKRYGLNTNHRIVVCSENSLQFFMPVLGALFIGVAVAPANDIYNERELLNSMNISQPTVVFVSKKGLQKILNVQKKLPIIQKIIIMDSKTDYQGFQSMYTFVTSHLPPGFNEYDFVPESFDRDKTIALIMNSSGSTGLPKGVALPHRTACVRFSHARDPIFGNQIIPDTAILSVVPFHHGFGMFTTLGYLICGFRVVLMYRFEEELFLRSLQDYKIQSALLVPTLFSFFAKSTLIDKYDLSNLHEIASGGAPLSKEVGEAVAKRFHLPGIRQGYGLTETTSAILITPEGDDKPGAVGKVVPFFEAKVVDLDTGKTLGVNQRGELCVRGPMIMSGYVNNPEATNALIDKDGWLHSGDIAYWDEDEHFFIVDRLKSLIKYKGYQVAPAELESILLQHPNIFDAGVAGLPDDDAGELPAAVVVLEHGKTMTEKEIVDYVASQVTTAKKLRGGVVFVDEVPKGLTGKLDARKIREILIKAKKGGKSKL
#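 Purified P. pyralis luciferase, 10 nM final, with Km-level 10 uM D-luciferin and 10 uM ATP in 50 mM Tris acetate pH 7.5, 10 mM Mg acetate, 0.01% Tween-20, 0.05% BSA; 6-point qHTS titration about 60 µM downward; luminescence read.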
# * hit, by the source's call; u = inconclusive; x = not tested or not shown; [ ] = remark or other dose. A selection: hits, their analogues and other compounds. The true share with any hit is near 7.4%. The call rests on the fitted dose curve; in most records, active means well fitted curve in the direction sought with a large enough effect; inconclusive means small, poorly fitted or top-dose-only effect, or another doubt; inactive means no such curve, though single readings can be large; an effect the other way counts as inactive or inconclusive. Potency means the concentration at half of the fitted maximal effect.
SMILES,ELG1 genotoxic,p53 reactivation,Rab9 promoter act,NPC1 promoter act,SMN2 splice enh,FLuc modulator
O=C(CSc1ccc(Cl)cc1)Nc1ccc(NC(=O)c2ccco2)cc1,3%,2%,20%,17%,u,12%
CC1CCc2c(sc3nc(-c4cc5ccccc5oc4=O)nc(Cl)c23)C1 (stereo not given),x,x,x,x,2%,2.4µM*
CCOc1cc(Cl)c(NC(=O)c2ccco2)cc1OCC,-5%,1%,-1%,-2%,-1%,0%
COc1ccccc1CNC(=O)COC(=O)c1cccnc1SCC(=O)NCc1ccccc1OC,-7%,4%,u,16%,1%,u
O=C(O)c1ccccc1-c1cn2cc(Cl)ccc2n1,-4%,7%,u,18%,18%,7.6µM*
O=Cc1cc(N=Nc2cccc(C(=O)O)c2)ccc1O,-2%,25%,u,u,15%,11µM*
O=C(Nc1ccc(CN2CCS(=O)(=O)CC2)cc1)c1ccc(F)cc1,-2%,9%,-2%,1%,x,-1%
O=C(CCCOc1ccc(Br)cc1)NNC(=O)c1ccncc1,0%,6%,-5%,-1%,x,3%
CCCc1cc(=O)oc2cc(OCC(=O)Nc3cc(C)on3)ccc12,1%,7%,-2%,-3%,-2%,2%
CCOc1ccc2nc(N3CCCC(C(=O)NCC4CCCO4)C3)sc2c1 (stereo not given),13%,5%,u,u,x,4.8µM*
CCN(CC)c1ccc(NC(=O)COC(=O)c2cccs2)cc1,-1%,8%,2%,-1%,-3%,12µM*
CC(C)(C)NC(=O)CCCSc1nc2ccccc2s1,u,-1%,1.8µM*,u,u,15µM*
CN(Cc1nc(C(c2ccccc2)c2ccccc2)no1)CC1COCCO1 (stereo not given),u,10%,u,u,x,15µM*
Cc1cccc(-c2nc3sc(C)cc3c(=O)o2)c1,12%,9%,13%,23%,x,2.7µM*
O=C(NCCc1csc(-c2cccc(F)c2)n1)c1ccccc1C(F)(F)F,x,x,x,x,x,-1%
Cc1nc2cc(OCc3cc(C(=O)NC(C)c4cnn(C)c4)no3)ccc2s1 (stereo not given),-4%,-1%,27%,12%,x,17µM*
N#CCSc1nnc(-c2sc3ccccc3c2Cl)o1,2%,u,12%,1%,-23%,17µM*
CN(CC(=O)Nc1cccc(F)c1)C(=O)c1cn(-c2ccccc2)nc1-c1ccc(F)cc1,-4%,-4%,0%,-3%,x,u
CN1C[C@@H]2[C@@H]3C(=O)N(Cc4ccccc4)C(=O)[C@@H]3[C@](C)(C1=O)N2C(=O)c1ccc(Cl)cc1,3%,-3%,x,x,x,x
O=C(NC(=S)Nc1cccc(Cl)c1N1CCCCC1)c1ccco1,0%,9%,1%,-4%,-18%,7%
CC(=O)NC(=S)Nc1ccc(-c2nc3ccc(C)cc3s2)cc1,u,u,0.45µM*,0.45µM*,13µM*,2.1µM*
COc1ccccc1CCNC(=O)Cc1ccc(NC(=O)N2CCSc3ncccc32)cc1,x,x,x,x,x,-14%
COc1ccc(O)c(-c2nc(N)nc(N)n2)c1,15%,13%,-1%,4µM*,x,u
N=c1scc(-c2ccccc2)n1/N=C/c1ccco1,u,u,3.5µM*,u,u,6.7µM*
COc1ccccc1-c1nc(-c2ccc(Br)cc2)no1,3.7µM*,u,5µM*,u,16µM*,4.8µM*
SMILES,ELG1 genotoxic,p53 reactivation,Rab9 promoter act,NPC1 promoter act,SMN2 splice enh,FLuc modulator
O=C(CSc1c2c(nc3ccc(Cl)cc13)CCCC2)N1CCCCC1,x,x,x,x,-24%,4%
CCOc1ccc(CNCCCSc2nnnn2C)cc1OC,x,x,x,x,x,-1%
Cc1nc2ccc(S(=O)(=O)NC(C(=O)N3CCN(c4ccc(Cl)cc4)CC3)C(C)C)cc2s1 (stereo not given),x,x,x,x,-7%,1%
O=C(Nc1ccc2nc(-c3ccco3)c(-c3ccco3)nc2c1)N1CCCCCC1,-22%,u,9%,15%,-2%,21µM*
CCc1ccc(Nc2cnn(-c3nc4ccccc4s3)c(=O)c2Cl)cc1,6%,30%,u,21%,u,12µM*
O=C(NCCc1ccc(Cl)cc1)C(=O)NCC(c1ccco1)S(=O)(=O)c1ccc(Cl)cc1 (stereo not given),x,x,x,x,x,-1%
O=S(=O)(c1ccc2c(c1)OCCO2)N1CCN(c2nc3ccccc3s2)CC1,-5%,-7%,0%,-5%,-26%,1%
Nc1ccc(CCc2nc3ccccc3o2)cc1,2.9µM*,28%,1.6µM*,2.5µM*,13µM*,2.7µM*
N[C@H](CS)C(=O)O,x,x,x,x,3%,x
CC(C)C[C@@H](CC(=O)N[C@@H](CCC(=O)O)CC(=O)O)NC(=O)[C@@H]1CNCC[C@H]1NC(=O)C[C@H](CCCN)NC(=O)C[C@H](Cc1c[nH]c2ccccc12)NC(=O)[C@@H]1CCCC[C@H]1N,x,x,x,x,9%,x
Cc1ccc(Cl)cc1NC(=O)CCCn1c(=O)c2cccn2c2ccccc21,x,x,x,x,x,12µM*
Cc1ccc2nc(-c3cccc(S(=O)(=O)N(C)C)c3)cn2c1,12%,u,3.2µM*,u,16%,u
Cc1nc(NC(=O)c2ccc(F)cc2)nc2cc3c(cc12)OCO3,1%,16%,5%,2%,-3%,u
CCOC(=O)c1sc(=NC(=O)/C=C/c2ccccc2)n(C)c1C,15%,5%,1.6µM*,u,30%,-7%
Nc1c(-c2ccc(Cl)cc2)nnn1-c1ccccc1,u,u,2.2µM*,3.2µM*,x,u
Cc1nc2sc(-c3ccccc3)cc2c(=O)[nH]1,0.58µM*,28%,0.5µM*,0.63µM*,13µM*,1.3µM*
CCCc1cc(C(=O)N2CCCC(N3CCN(c4ccccc4F)CC3)C2)n(C)n1 (stereo not given),-8%,-1%,-2%,-4%,x,0%
CC1CCN(S(=O)(=O)c2cccc(C(=O)NCc3cccs3)c2)CC1,-2%,0%,-1%,-4%,6%,-1%
O=C(N/N=C/C1CC=CCC1)c1ccccc1O (stereo not given),10%,13%,-3%,1%,-7%,15µM*
Cc1cc(C)c(S(=O)(=O)Nc2ccc(-c3ccc(N4CCCCC4)nn3)cc2)c(C)c1,x,x,x,x,x,13µM*
NC(=O)c1ccc(NC(=O)CSc2nnc(-c3ccc4c(c3)OCO4)o2)cc1,6%,5%,20%,11%,x,-2%
COc1ccc(-c2cc3nc(CCl)[nH]c(=O)c3s2)cc1,u,u,u,u,x,0.12µM*
